From PubChem BioAssay (NCI)
About 79,000 compounds went through this panel and 15% of them were active in at least one assay; those are over-represented in the sample as a whole. Rule as the data show it: active = growth inhibition above about 70%; inactive = the rest.

Key:
[1] = NCI Yeast Anticancer Drug Screen. Data for the rad50 strain (AID 155);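 also: 0% = growth of vehicle-only cultures of the same strain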; details: S. cerevisiae rad50 strain growth inhibition; at 50.0 µM; active compounds read high
Summary of the method: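 Genetically altered yeast (DNA repair pathway); compound treatment; growth inhibition vs vehicle ctrl.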

[2] = NCI Yeast Anticancer Drug Screen. Data for the mec2-1 strain (AID 157); details: S. cerevisiae mec2-1 strain, at 50.0 µM, active compounds read high
Summary of the method: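 Test agents were screened against the mec2-1 yeast strain, with defined DNA repair or cell cycle alteration. Growth was scored as inhibition against vehicle-only controls.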

[3] = NCI Yeast Anticancer Drug Screen. Data for the sgs1 mgt1 strain (AID 161);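 also: 0% = growth of cultures given vehicle only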; details: S. cerevisiae sgs1 mgt1 strain, at 50.0 µM, active compounds read high
Summary of the method: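 Inhibition of yeast growth, normalised to vehicle-treated controls, is reported for a strain bearing genetic alterations in DNA damage repair.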

[4] = NCI Yeast Anticancer Drug Screen. Data for the cln2 rad14 strain (AID 165);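 also: 0% = growth equal to vehicle treated cultures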; details: S. cerevisiae cln2 rad14 strain, at 50.0 µM, active compounds read high
Summary of the method: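 Growth of compound-exposed yeast (cln2 rad14 genotype) measured and expressed as inhibition relative to vehicle.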

[5] = NCI Yeast Anticancer Drug Screen. Data for the bub3 strain (AID 167); details: S. cerevisiae bub3 mutant strain, at 50.0 µM, active compounds read high
Summary of the method: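 Yeast carrying a defined mutation is treated with each compound, and growth is compared with that of vehicle-exposed cells to give inhibition.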

[6] = NCI Yeast Anticancer Drug Screen. Data for the mlh1 rad18 strain (AID 175); details: S. cerevisiae mlh1 rad18 strain growth inhibition; at 50.0 µM; active compounds read high
Summary of the method: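 In this whole-cell yeast screen, a strain with altered DNA damage repair is challenged with compound, and its growth is measured against matched vehicle-treated controls.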

Measured: growth inhibition

CCN1OCC(C)(C(=O)OC)C1C (centres undefined)
inactive: [1] -13.9% | [2] -13.1% | [3] -10.7% | [4] -31% | [5] 9.9% | [6] -21.1%

O=C(O)COc1ccc(C2CCCCC2)cc1
inactive: [1] 5.1% | [2] 3.3% | [3] -7.65% | [4] 21.8% | [5] -4.9% | [6] -1.95%

COc1ccc(C(=CC2=CC(=O)C3=C(CCCC3)C2=O)c2ccc(OC)cc2)cc1
inactive: [1] 19.8% | [2] -4.25% | [3] -4.6% | [4] -3.7% | [5] 0.55% | [6] 7.2%

O=C(O)c1ccc(CC2CCCC2)cc1
inactive: [1] 30.8% | [2] 25.9% | [3] 21.4% | [4] -8.2% | [5] -2.35% | [6] 8.85%

O=C(O)CCC(=O)c1ccc[nH]1
inactive: [1] 7.3% | [2] -23.2% | [3] -30.1% | [4] 19.2% | [5] 15.1% | [6] -19.1%

CNNC1=NS(=O)(=O)c2cc(C(=O)OC)c(Cl)cc2S1
inactive: [1] 8.75% | [2] -2.25% | [3] -9.9% | [4] 0.5% | [5] -6% | [6] 8.25%

CCCCCCCC/C=C\CCCCCCCC(=O)OCCN(CCOC(=O)CCCCCCC/C=C\CCCCCCCC)C(=O)c1ccccc1
inactive: [1] -12.9% | [2] -1.2% | [3] -17.9% | [4] -20.2% | [5] -9.9% | [6] -2.65%

c1ccc(-c2c(-c3ccc4c(c3)OCO4)c(-c3ccc4c(c3)OCO4)c(-c3ccccc3)c3ccccc23)cc1
inactive: [1] 32.4% | [2] 20.6% | [3] 19.8% | [4] 28.2% | [5] -1.95% | [6] 23.4%

COC(=O)c1cc(C(=O)OC)c(CC(=O)C(=O)Nc2ccc(Cl)c(C(F)(F)F)c2)nc1CC(=O)C(=O)Nc1ccc(Cl)c(C(F)(F)F)c1
inactive: [1] -25.2% | [2] -30.2% | [3] -30.9% | [4] 10.5% | [5] 12.2% | [6] -17.9%

CCCCCSc1ncnc2c1ncn2CO
inactive: [1] 0.9% | [2] 18.1% | [3] 7.45% | [4] 9.75% | [5] 42.7% | [6] 3.6%

CCCOc1ccc(C(=O)C(=O)c2ccccc2)cc1
inactive: [1] 13.4% | [2] -0.2% | [3] -3.95% | [4] 0.8% | [5] 11.4% | [6] 7%

Nc1ccc2c(c1)-c1ccccc1C2O (centres undefined)
inactive: [1] -1.2% | [2] -19.1% | [3] -37.8% | [4] -60.9% | [5] -17.1% | [6] -16.4%

Oc1cccc2c1N1CCN2CC1
inactive: [1] -2.15% | [2] 2.55% | [3] 11.2% | [4] 4.85% | [5] 9.6% | [6] 10.3%

CCCC(CCc1ccccc1)C(=O)NC(N)=O (centres undefined)
inactive: [1] 4.5% | [2] -5.6% | [3] 1.45% | [4] 2.55% | [5] 42.7% | [6] 1.4%

c1ccc2c(c1)Nc1nsnc1N2
inactive: [1] 3.8% | [2] -9.4% | [3] -6% | [4] 13.8% | [5] 13.2% | [6] 2.25%

Cc1ccccc1OCC1COCN(C(C)(C)C)CO1 (centres undefined)
inactive: [1] -13.5% | [2] -2.2% | [3] 4.95% | [4] 7.8% | [5] -20.9% | [6] 19.6%

COS(=O)c1cc(Cl)cc(Cl)c1O (centres undefined)
inactive: [1] -0.6% | [2] 4.55% | [3] -10.7% | [4] -28.2% | [5] -0.85% | [6] 2.25%

COc1cc2c(cc1C(C)c1ccc(OC(C)C)cc1)OCO2 (centres undefined)
inactive: [1] -4.7% | [2] -9.95% | [3] -3.95% | [4] -48.5% | [5] -5.9% | [6] -11.5%

CSc1nc(NC2OC(COC(C)=O)C(OC(C)=O)C(OC(C)=O)C2OC(C)=O)c(C(=O)CCl)c(=O)n1C (centres undefined)
inactive: [1] 6.8% | [2] 15.9% | [3] 3.15% | [4] 5.8% | [5] 5.1% | [6] 24.5%

CN=C(NC#N)NCCSCc1nc[nH]c1C
inactive: [1] 20.3% | [2] 16.8% | [3] -17.5% | [4] -5.2% | [5] -16.6% | [6] -29.2%

O=C(O)CC(Cc1ccccc1)C(=O)O (centres undefined)
inactive: [1] 1% | [2] -3.45% | [3] -26.1% | [4] -17.8% | [5] -31.9% | [6] 2.05%

O=C(O)/C=C\CCCCC(=O)O
inactive: [1] 35.4% | [2] 0.95% | [3] 15.1% | [4] 6.75% | [5] 13.8% | [6] 37.5%

O=C1COC(c2ccccc2O)=NN1CCCN1CCCC1
inactive: [1] 12.9% | [2] -23.8% | [3] 21% | [4] -3.4% | [5] 14.1% | [6] 25.3%

Cc1ccccc1-c1nc(/C=C2\C(=O)C=Cc3ccccc32)c(O)o1
inactive: [1] -17.3% | [2] -4.45% | [3] -1.1% | [4] 23.6% | [5] -2.55% | [6] -1.6%

CCc1nc(N)nc(N)c1-c1ccc(Cl)c(S(=O)(=O)O)c1
inactive: [1] -27.1% | [2] -26.1% | [3] -9.8% | [4] -13.4% | [5] -15.1% | [6] 1.85%

COc1ccc2c(c1)CCC1C2CCC2(C)C(=O)C(n3cnc4c(SC)ncnc43)CC12 (centres undefined)
inactive: [1] 42.3% | [2] 19.6% | [3] 58.4% | [4] 29.1% | [5] 25.2% | [6] 46.9%

CCOc1cc[n+](C)c2ccc(C)cc12
inactive: [1] 13.6% | [2] 12.8% | [3] 11.3% | [4] 16.3% | [5] 21.5% | [6] 26.7%

NC1=NCCN1
inactive: [1] 31.9% | [2] 11.3% | [3] 3.5% | [4] -1.85% | [5] 16.8% | [6] 24.3%

CC(C)(C)n1nc(C2CC2)cc1NC(=O)Nc1ccc(Cl)cc1
inactive: [1] -0.55% | [2] -8.25% | [3] -8.55% | [4] 8.85% | [5] -2.55% | [6] 2.4%

CCCCCCCOC(C)=O
inactive: [1] 14.8% | [2] -11.8% | [3] 11.3% | [4] -16.2% | [5] -3% | [6] 21.6%

O=C(O)CCC(=O)CCC(=O)c1ccc(O)c2ncccc12
inactive: [1] -6.55% | [2] 6.2% | [3] 16.8% | [4] 26.5% | [5] 16.2% | [6] 21.5%

Cc1nc2c(cnn2C)c(=O)n1-c1ccccc1Cl
inactive: [1] 21.4% | [2] 17.2% | [3] 11.8% | [4] 41% | [5] 29.9% | [6] 17.3%

O=c1oc2ccc3ccccc3c2cc1-c1c[nH]c2ccccc12
inactive: [1] 10.7% | [2] 10% | [3] 15.2% | [4] 11.6% | [5] 6.05% | [6] 7.05%

CCC1(C(=O)OC)CCc2c(OC)ccc(OC)c2C1=O (centres undefined)
inactive: [1] -8.65% | [2] -9.35% | [3] 0.1% | [4] 3.25% | [5] -12.9% | [6] -46.8%

O=C(Nc1ncnc2c1ncn2C1OC(COC(=O)c2ccccc2)C(OC(=O)c2ccccc2)C1OC(=O)c1ccccc1)c1ccccc1 (centres undefined)
inactive: [1] 5.15% | [2] 15.6% | [3] -1.25% | [4] 10.8% | [5] 4.05% | [6] 34.6%

CCOc1ccccc1NC(=O)Nc1cccc2ccccc12
inactive: [1] -3.5% | [2] 3.75% | [3] 3.65% | [4] -22.3% | [5] -6.8% | [6] -15.4%

Cc1ccc(S(=O)(=O)c2ccc(C)cc2C(=O)O)cc1
inactive: [1] -8.6% | [2] -19.3% | [3] -1.4% | [4] -9.8% | [5] -30.2% | [6] -22.4%

[Cl][Pt+2][Cl].[NH-]CC1(C[NH-])CCC1
inactive: [1] 1.1% | [2] 1.5% | [3] 9.2% | [4] 9% | [5] -18.9% | [6] -40%

CC1(C)CC(O)CC(O)C1 (centres undefined)
inactive: [1] -4.3% | [2] -0.55% | [3] -0.2% | [4] 14.1% | [5] -0.15% | [6] -6.9%

C(=C\c1csnn1)/c1ccc(/C=C/c2csnn2)cc1
inactive: [1] -18% | [2] 15.9% | [3] 7.7% | [4] 11.9% | [5] 5.3% | [6] -8.2%

Cc1ccc(S/C=C/Sc2ccc(C)cc2)cc1
inactive: [1] 15.1% | [2] 8.15% | [3] 3.55% | [4] -14.6% | [5] 22.9% | [6] 36%

N#Cc1cc2c(cc1C#N)SCCSCCCSCCS2
inactive: [1] 1.2% | [2] 5% | [3] 1.05% | [4] 22.4% | [5] 6% | [6] -24.8%

O=C(O)c1ccc(O)cc1O
inactive: [1] 12.8% | [2] 18.6% | [3] -25.2% | [4] -29.4% | [5] -4.65% | [6] -2.5%

CC1(C)OCC(C2OC3OC(C)(C)OC3C2O)O1 (centres undefined)
inactive: [1] 4% | [2] 15.2% | [3] 10.5% | [4] -15.8% | [5] 11.7% | [6] 7.9%
